Test [1] in a line: compounds binding Alexa647 anti-His antibody – biochemical, small-molecule microarray, 635 nm fluorescence, artefact control for SMM control protein annotation, primary screen (AID 1128).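 Further: score merges feature fluorescence with signal-to-noise for each printed compound spot.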 The following applies: higher = more signal.
Test [2] deals with Human papillomavirus type 1a E7 protein (residues 1-88). The experiment in a line: HPV1a E7 small-molecule binders, primary screen, biochemical, small-molecule microarray, residues 1-88, 635 nm (AID 1129). The following applies: small-molecule microarray binding, fluorescence 635 nm; higher = more signal.
In test [3] the target is Focal adhesion kinase 1 (Homo sapiens) (UniProt Q05397). The experiment in a line: PTK2 protein binding on printed compound slides – biochemical, small-molecule microarray, 635/667 nm fluorescence, BSA, DTT, primary screen (AID 1130).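 Further: composite of spot emission at 667 nm and signal to noise over triplicate slides.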 The note with it: 635 nm fluorescence, higher = more signal.
The test system of test [4] is Fibrinogen (Alexa647-labelled). The test is described as follows: Alexa647-fibrinogen binding to printed small molecules – biochemical, small-molecule microarray, 635/667 nm fluorescence, artefact control for SMM control-protein annotation, profiling panel (AID 1131).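 Further: z-score merges 667 nm fluorescence with per-spot signal-to-noise over triplicate slides.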 The note with it: fibrinogen-A647 binding fluorescence, higher = more signal.
In test [5] the target is Follistatin (Homo sapiens) (UniProt P19883). The test is described as follows: FST protein binding to printed compounds – biochemical, small-molecule microarray, 635/667 nm fluorescence, primary screen (AID 1132). The following applies: 635 nm fluorescence, higher = more signal.
In test [6] the target is Fibroblast growth factor 2 (Homo sapiens) (UniProt P09038). The test is described as follows: basic fibroblast growth factor binding to printed compounds – biochemical, small-molecule microarray, 635/667 nm fluorescence, primary screen (AID 1133). The following applies: FGF2, fluorescence 635/667, higher = more signal.
A short description of test [7]: JC-1 mitochondrial potential readout, lung cancer cells – cell-based, A549, JC-1 fluorescence, basal, 24 h, 100 nL, profiling panel (AID 1138).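 Further: A549 lung adenocarcinoma cells under basal conditions with no added stimulus; test concentration not given here.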 The following applies: higher = more signal.
The test system of a further test is Lefty1. The experiment in a line: Lefty1 protein binding to printed compounds – biochemical, small-molecule microarray, 635/667 nm fluorescence, primary screen (AID 1139). The following applies: fluorescence 635/667, higher = more signal.
Test [8] deals with wheat germ agglutinin (Triticum aestivum), Alexa647-labelled. The test is described as follows: Alexa647-WGA lectin binding to printed small molecules – biochemical, small-molecule microarray, 635/667 nm fluorescence, artefact control for SMM control-protein annotation, profiling panel (AID 1140).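 Further: score merges 667 nm feature emission with signal to noise over triplicate slides.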 The following applies: WGA-A647 binding, 635 nm fluorescence, higher = more signal.

The target in test [9] is Luciferin 4-monooxygenase (Photinus pyralis) (UniProt P08659). The experiment in a line: inhibition of purified Photinus pyralis luciferase – biochemical, luminescence, purified enzyme, 2006 set, primary screen (AID 1141).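 Further: cell-free assay with purified firefly luciferase at 100 ng per well in PBS; test concentration not given here.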 The following applies: purified firefly luciferase, SteadyGlo luminescence, 30 min; higher = more signal, called active from +8 up or from −8 down.
Test [10] deals with Wnt5a (protein binding on small-molecule microarray). The experiment in a line: small molecules binding Wnt5a protein – biophysical, small-molecule microarray, 635/667 nm fluorescence, primary screen (AID 1142).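 Further: fluorescence read at 667 nm with signal to noise per printed feature.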 The following applies: 635 nm fluorescence, higher = more signal.
Test [11] can be described thus: ATP-based viability of Huh7 replicon cells – cell-based, CellTiter-Glo luminescence, basal, 48 h, cytotoxicity control for HCV replication inhibitor project, primary screen (AID 1143).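 Further: Huh7 hepatoma cells carrying a hepatitis C replication reporter with no stimulus; test concentration not given here.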 The following applies: higher = more signal, called active from +8 up or from −8 down.
Test [12] is described as follows: Pseudomonas biofilm growth suppression – PAO1 strain, BacTiter-Glo luminescence, LB-PBS, primary screen (AID 1144). The following applies: P. aeruginosa PAO1 biofilm, 12 h, higher = more signal.
Test [13] in a line: basal CRE-LacZ reporter activity in PC12 – cell-based, unstimulated, primary screen (AID 1145). The note with it: no forskolin, luminescence, 4.5 h, higher = more signal, called active from +8 up or from −8 down.
Test [14] is described as follows: forskolin-driven CRE-LacZ activity in PC12 – cell-based, CRE-LacZ reporter, forskolin-stimulated, primary screen (AID 1146).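 Further: PC12 cells with 6xCRE LacZ reporter stimulated by forskolin 10 µM; beta-galactosidase reporter signal reflecting CREB driven transcription.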 The note with it: luminescence, 4.5 h, higher = more signal, called active from +8 up or from −8 down.
Test [15] has as its target Streptavidin (Streptomyces avidinii) (UniProt P22629). The test is described as follows: compounds binding control protein streptavidin – biophysical, small-molecule microarray, 635/667 nm fluorescence, artefact control for SMM compound annotation, primary screen (AID 1147).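 Further: signal reflects streptavidin binding to arrayed compounds as a control protein.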 The following applies: higher = more signal.
Test [16] in a line: probe aInhba binding on compound microarray – biochemical, small-molecule microarray, 635/667 nm fluorescence, primary screen (AID 1148).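 Further: score merges 667nm spot fluorescence with signal-to-noise for antibody binding to printed compounds.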 The note with it: higher = more signal.
In test [17] the target is Torsin-1A (Homo sapiens) (UniProt O14656). The test is described as follows: TOR1A wild-type binding on microarray – cell lysate, small-molecule microarray, lysate, 635/667 nm, primary screen (AID 1149). The following applies: COS7 hTOR1A-WT lysate, 635 nm fluorescence, higher = more signal.
For test [18] the target is unchanged. The experiment in a line: torsin A mutant lysate binding on microarrays – cell lysate, small-molecule microarray, COS7 lysate, 635/667 nm fluorescence, primary screen (AID 1150).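 Further: score pools 667 nm emission and signal to noise measuring lysate protein binding.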 The following applies: COS7 hTOR1A mutant lysate, 635 nm fluorescence, higher = more signal.
Test [19] concerns Sonic hedgehog protein (Shh). The experiment in a line: Sonic hedgehog microarray binding compounds – biochemical, small-molecule microarray, 635/667 nm fluorescence, primary screen (AID 1151).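 Further: Shh protein binding to compounds spotted on small-molecule microarray slides; score combines spot fluorescence intensity with signal-to-noise across triplicate slides.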 The note with it: 635 nm fluorescence, higher = more signal.

Molecules are shown by their SMILES. Activity calls are given as the source filed them. Unless noted, how the calls were made is not given here.

Sequence of Fibroblast growth factor 2 (Homo sapiens) (P09038 whole entry, looked up): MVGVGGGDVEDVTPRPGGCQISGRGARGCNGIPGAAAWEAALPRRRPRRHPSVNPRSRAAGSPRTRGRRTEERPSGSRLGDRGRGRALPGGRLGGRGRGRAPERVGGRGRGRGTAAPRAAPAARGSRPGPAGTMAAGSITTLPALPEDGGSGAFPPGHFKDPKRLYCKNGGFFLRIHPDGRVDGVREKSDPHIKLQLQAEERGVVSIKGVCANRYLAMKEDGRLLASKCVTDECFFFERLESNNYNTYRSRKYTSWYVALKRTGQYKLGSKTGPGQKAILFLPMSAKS
Sequence of Follistatin (Homo sapiens) (P19883 whole entry, looked up): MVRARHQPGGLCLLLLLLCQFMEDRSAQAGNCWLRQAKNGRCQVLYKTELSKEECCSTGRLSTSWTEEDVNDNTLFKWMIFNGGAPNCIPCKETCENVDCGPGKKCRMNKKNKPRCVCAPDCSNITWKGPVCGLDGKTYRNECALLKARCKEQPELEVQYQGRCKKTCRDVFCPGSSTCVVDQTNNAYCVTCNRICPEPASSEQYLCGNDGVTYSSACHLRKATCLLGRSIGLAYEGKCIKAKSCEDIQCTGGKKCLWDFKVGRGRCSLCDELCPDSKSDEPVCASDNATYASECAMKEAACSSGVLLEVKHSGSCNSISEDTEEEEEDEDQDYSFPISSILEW
Sequence of Focal adhesion kinase 1 (Homo sapiens) (Q05397 whole entry, looked up): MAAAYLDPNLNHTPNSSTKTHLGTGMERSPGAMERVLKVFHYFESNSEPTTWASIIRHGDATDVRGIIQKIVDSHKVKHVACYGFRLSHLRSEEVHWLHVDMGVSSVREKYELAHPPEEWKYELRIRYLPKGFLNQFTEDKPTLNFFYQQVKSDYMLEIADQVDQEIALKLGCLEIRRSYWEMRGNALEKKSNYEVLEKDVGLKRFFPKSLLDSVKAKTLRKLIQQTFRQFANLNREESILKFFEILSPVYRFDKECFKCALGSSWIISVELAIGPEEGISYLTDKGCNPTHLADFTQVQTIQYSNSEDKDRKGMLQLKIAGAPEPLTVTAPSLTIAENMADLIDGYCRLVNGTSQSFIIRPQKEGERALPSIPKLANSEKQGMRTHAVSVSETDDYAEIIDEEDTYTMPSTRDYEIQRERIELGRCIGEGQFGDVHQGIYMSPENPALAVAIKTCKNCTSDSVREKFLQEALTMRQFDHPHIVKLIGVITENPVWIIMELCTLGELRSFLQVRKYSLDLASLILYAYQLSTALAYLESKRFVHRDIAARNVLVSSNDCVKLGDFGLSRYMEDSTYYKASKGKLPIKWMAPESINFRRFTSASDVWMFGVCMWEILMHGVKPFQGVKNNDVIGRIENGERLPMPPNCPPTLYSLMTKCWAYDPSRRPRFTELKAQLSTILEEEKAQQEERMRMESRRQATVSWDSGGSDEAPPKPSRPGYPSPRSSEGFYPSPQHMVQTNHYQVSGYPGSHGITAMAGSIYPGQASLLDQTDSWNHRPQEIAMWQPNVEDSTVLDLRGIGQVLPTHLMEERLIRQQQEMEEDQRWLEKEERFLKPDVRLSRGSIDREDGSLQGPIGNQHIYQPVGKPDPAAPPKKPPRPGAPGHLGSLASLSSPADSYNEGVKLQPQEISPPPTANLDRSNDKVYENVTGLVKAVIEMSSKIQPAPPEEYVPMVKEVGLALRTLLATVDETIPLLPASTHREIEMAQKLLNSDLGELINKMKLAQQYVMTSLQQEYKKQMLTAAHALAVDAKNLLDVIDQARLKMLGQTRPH
Sequence of Torsin-1A (Homo sapiens) (O14656 whole entry, looked up): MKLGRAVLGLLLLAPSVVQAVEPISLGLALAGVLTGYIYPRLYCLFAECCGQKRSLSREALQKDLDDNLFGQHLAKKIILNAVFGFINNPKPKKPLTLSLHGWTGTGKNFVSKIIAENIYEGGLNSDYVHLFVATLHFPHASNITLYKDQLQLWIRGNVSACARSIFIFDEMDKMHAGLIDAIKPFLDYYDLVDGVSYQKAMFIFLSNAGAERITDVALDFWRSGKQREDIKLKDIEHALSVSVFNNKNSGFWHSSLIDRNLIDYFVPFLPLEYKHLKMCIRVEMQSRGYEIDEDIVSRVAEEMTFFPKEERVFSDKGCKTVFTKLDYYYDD
Sequence of Luciferin 4-monooxygenase (Photinus pyralis) (P08659 whole entry, looked up): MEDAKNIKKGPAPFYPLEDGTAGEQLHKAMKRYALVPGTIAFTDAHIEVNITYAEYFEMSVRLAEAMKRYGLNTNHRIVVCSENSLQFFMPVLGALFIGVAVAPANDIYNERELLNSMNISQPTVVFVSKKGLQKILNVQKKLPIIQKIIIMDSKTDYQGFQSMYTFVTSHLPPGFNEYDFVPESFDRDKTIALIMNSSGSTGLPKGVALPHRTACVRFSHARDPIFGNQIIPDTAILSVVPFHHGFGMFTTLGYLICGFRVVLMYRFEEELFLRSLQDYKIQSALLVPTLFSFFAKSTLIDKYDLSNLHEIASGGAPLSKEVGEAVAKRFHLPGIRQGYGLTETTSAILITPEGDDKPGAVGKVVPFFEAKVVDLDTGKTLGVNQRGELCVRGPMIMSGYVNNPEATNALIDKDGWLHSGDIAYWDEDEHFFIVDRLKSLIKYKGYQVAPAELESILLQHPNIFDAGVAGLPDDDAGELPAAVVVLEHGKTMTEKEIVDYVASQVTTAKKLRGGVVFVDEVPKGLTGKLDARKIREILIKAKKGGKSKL
Sequence of Streptavidin (Streptomyces avidinii) (P22629 whole entry, looked up): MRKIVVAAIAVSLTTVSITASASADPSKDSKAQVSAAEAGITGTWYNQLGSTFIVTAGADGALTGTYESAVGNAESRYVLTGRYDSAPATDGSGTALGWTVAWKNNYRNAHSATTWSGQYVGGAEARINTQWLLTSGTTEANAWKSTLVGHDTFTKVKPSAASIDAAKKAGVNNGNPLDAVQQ

For `O=C1OCC=C[C@H]2OC34C=CCN(Cn5nnc6ccccc65)C(=O)[C@H]3N(CCCCCCO)C(=O)[C@@H]4[C@@H]12` (stereo not given in full), the composite z-score is 1.42 in test [1]; -0.238 in test [2]; 0.058 in test [3]; -1.49 in [4]; -0.982 in [5]; -0.525 in test [6]. For the same compound, the composite z-score is -0.835 in the test on Lefty1; -0.544 in test [8]; -0.277 in [10]; -0.701 in test [15]; 0.111 in test [16]; -0.494 with Torsin-1A (Homo sapiens) [17]. For the same compound, the composite z-score with Torsin-1A (Homo sapiens) [18] was -0.416; in test [19] it was -0.104. Further, the z-score is 0.421 in test [7]; -0.283 (inactive) in test [9]; 0.205 (inactive) in test [11]; 1.16 (inactive) in [12]; 0.0484 (inactive) in test [13]; -0.116 (inactive) in test [14].

For the compound `Cc1ccc(S[C@]2(C(=O)NCCN3CCOCC3)CC(=O)N(Cc3ccccc3C(F)(F)F)[C@@H]2c2ccc(CO)cc2I)cc1`, the composite z-score in [1] is 0.771; in test [2], -0.0269; in test [3] it was 0.167; in [4], -1.16; in [5], -0.562; in test [6], -0.907. Further, the composite z-score in the test on Lefty1 was -0.87; in [8] it was -0.194; in test [10] it was 0.0381; in test [15], -1.49; in [16], -0.157; in the test with Torsin-1A (Homo sapiens) [17] it was 0.174. Moreover, the values for the composite z-score (with Torsin-1A (Homo sapiens) [18]; in test [19]) were -0.38 and -0.245, respectively. The z-score in test [7] was -0.695; in [9], 0.622 (inactive); in test [11], -0.984 (inactive); in [12], -0.487 (inactive); in [13], 0.299 (inactive); in [14], 4.04 (inactive).

In the case of `O=C1O[C@@H](c2ccccc2)[C@@H](c2ccccc2)N2[C@@H](c3ccccc3OCCO)[C@]3(C(=O)Nc4ccccc43)[C@@H](C(=O)NC[C@H](O)c3ccccc3)[C@H]12`, the composite z-score in [1] is -0.27; in [2], 1.19; in [3], 0.682; in [4], -0.0424; in test [5], -0.185; in test [6] it was -0.452. The composite z-score in the test with Lefty1 is -0.373; in test [8], -0.545; in test [10], -0.123; in test [15], -0.625; in test [16], -0.149; in the test with Torsin-1A (Homo sapiens) [17], 0.604. Moreover, the composite z-score with Torsin-1A (Homo sapiens) [18] was determined as 0.297; in test [19] it was 0.0935. Further, the z-score is 0.171 in test [7]; 0.0121 (inactive) in test [9]; -6.2 (inactive) in [11]; -0.668 (inactive) in test [12]; 0.209 (inactive) in test [13]; 4.03 (inactive) in test [14].

For the compound `O=C1OCCC=C[C@H]2OC34C=CCN(c5ccc(Cl)cc5)C(=O)[C@H]3N(CCCCCO)C(=O)[C@@H]4C12` (stereo not given in full), the composite z-score is 3.41 in test [1]; -0.457 in test [2]; -0.226 in [3]; -0.929 in test [4]; -0.514 in test [5]; -0.297 in [6]. Further, the composite z-score in the test with Lefty1 is -0.314; in [8], -0.21; in [10], -0.244; in test [15], -0.654; in test [16], -0.0986; in the test with Torsin-1A (Homo sapiens) [17], 0.0095. Also, the composite z-score with Torsin-1A (Homo sapiens) [18] is 1.05; in [19] it was 0.58. The z-score in test [7] was 2.6; in [9] it was -1.31 (inactive); in test [11], -0.091 (inactive); in [12], -0.622 (inactive); in test [13], 0.187 (inactive); in test [14] it was -0.382 (inactive).

`CC(CO)N1C(=O)[C@@H]2C3C(=O)OCCC/C=C\[C@H]3OC23C=CCN(Cn2nnc4ccccc42)C(=O)[C@@H]13` (stereo not given in full): the composite z-score in test [1] is 3.15; in test [2], -0.589; in test [3], -0.923; in [4] it was -0.326; in test [5] it was -0.171; in test [6], -0.614. Besides, the composite z-score with Lefty1 was -0.13; in test [8] it was -0.276; in test [10], -0.275; in [15] it was -0.521; in test [16], -0.024; in the test with Torsin-1A (Homo sapiens) [17], -1.02. Further, the composite z-score was -0.296 with Torsin-1A (Homo sapiens) [18] and 0.276 in [19]. Further, the z-score in test [7] is 0.918; in [9], 0.196 (inactive); in test [11] it was 0.39 (inactive); in [12] it was -1.36 (inactive); in test [13], -0.358 (inactive); in test [14], -0.691 (inactive).
